The results in this text go back to PubChem BioAssay (NCI).

Compounds without any hit were thinned out: in the full panel of roughly 83,000, 20% have a hit.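 Interpretation: 100, growth as untreated; towards 0, rising growth inhibition; 0, no net growth; 0 to -100, cell death. Compounds scoring below 10 were considered active.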 A number with no mark means an inactive call. Calls of active or inactive are those of the source.

Some test systems named below: SN12C renal; UO-31 renal; TK-10 renal; ACHN renal; CAKI-1 renal; A498 renal; CCRF-CEM leukemia; MOLT-4 leukemia; SR leukemia.
What all share (assay): NCI-60 one-dose screen, 48 h (100 = growth as untreated, 0 = no growth, -100 = all killed)
Common to all, as to conditions: 10 µM unless noted

As for `CCOC(=O)CSc1c(-c2ccccc2)c2cc(Cl)ccc2[nH]c1=O`, the growth was 102% in the test on SN12C renal; 86.2% in the test with UO-31 renal; 107% with TK-10 renal; 97.6% with ACHN renal; 92% with CAKI-1 renal; 101% in the test on A498 renal. Further, the growth in the test on CCRF-CEM leukemia is 95.7%; in the test with MOLT-4 leukemia, 88.3%.

On to `CC(C)(C)c1ccc(C2CC(=O)C3=C(C2)Nc2ccccc2N(C(=O)c2ccccc2Cl)C3c2ccc(F)cc2)cc1` (centres undefined), for which the growth was 3.86% (active) in the test with SN12C renal; 23.7% in the test with UO-31 renal; 58.9% in the test with TK-10 renal; 19.9% with ACHN renal; 2.95% (active) in the test on CAKI-1 renal; 35.5% with A498 renal. Also, the growth in the test with CCRF-CEM leukemia was 15.7%; in the test on MOLT-4 leukemia, 6.7% (active); in the test with SR leukemia, 9.77% (active).

As for `c1ccc(-c2ccc(-c3nc4ccccc4[nH]3)cc2)cc1`, the growth in the test with SN12C renal is 92.9%; in the test on UO-31 renal, 67.4%; in the test with TK-10 renal it was 84.7%; with ACHN renal, 90.7%; in the test with CAKI-1 renal it was 93.6%; in the test with A498 renal, 88.6%. The growth is 38.4% in the test on CCRF-CEM leukemia and 56.9% in the test on MOLT-4 leukemia.

With `CCOC(=O)C(CC(=O)O)=C(C(=O)OCC)C(=O)OCC`, the growth with SN12C renal was 104%; with UO-31 renal, 98.8%; in the test on TK-10 renal, 120%; in the test with ACHN renal, 105%; with CAKI-1 renal, 99.6%; with A498 renal it was 104%. The growth was 110% in the test with CCRF-CEM leukemia and 95.8% in the test with MOLT-4 leukemia.

Take `CC1CCCCN1CCCNC(=O)c1ccc2c(c1)sc1nc(-c3ccc(F)cc3)cn12` (centres undefined): the growth was 99.6% with SN12C renal; 77% in the test with UO-31 renal; 90.4% in the test with TK-10 renal; 101% in the test on ACHN renal; 97.4% in the test with CAKI-1 renal; 83.7% in the test on A498 renal. Besides, the results for the growth in the test on CCRF-CEM leukemia, with MOLT-4 leukemia and in the test with SR leukemia were 82.8%, 85.7% and 78.1%, respectively.

For `CCN(CC)CCCNc1ccnc2cc3ccccc3cc12`, the growth in the test with SN12C renal was 87.6%; in the test with UO-31 renal it was 106%; with TK-10 renal, 83.8%; in the test on ACHN renal it was 70.7%; in the test on CAKI-1 renal it was 75.3%; in the test on A498 renal, 94%. Moreover, the growth was 91.1% in the test with CCRF-CEM leukemia and 87.3% in the test with MOLT-4 leukemia.

As to `COc1ccc(C2NCCc3c2[nH]c2ccccc32)cc1CN1CCN(c2ccc(F)cc2)CC1` (centres undefined), the growth was 55.6% with SN12C renal; 2.15% (active) with UO-31 renal; 56.6% in the test with TK-10 renal; 64.7% in the test with ACHN renal; 28.8% in the test on CAKI-1 renal; 89.8% in the test on A498 renal. The growth was 16.3% with CCRF-CEM leukemia, 23.6% in the test with MOLT-4 leukemia and 19.9% with SR leukemia.

Take `COc1cc(C(C)n2cc(-c3ccccc3)nn2)ccc1OC1CCCCC1` (centres undefined): the growth with SN12C renal was 67.7%; with UO-31 renal, 56.9%; with TK-10 renal it was 75.3%; in the test on ACHN renal it was 51.1%; with CAKI-1 renal, 48.7%; in the test with A498 renal, 49.3%. Also, the growth was 55.3% in the test with CCRF-CEM leukemia and 50.1% with MOLT-4 leukemia.

For the molecule `COc1cc(C(=O)Nc2ccc(-c3nc4ccccc4[nH]3)cc2)cc(OC)c1OC`, the growth in the test with SN12C renal is 45.4%; with UO-31 renal, 49.5%; in the test with TK-10 renal, 60.1%; in the test on ACHN renal it was 61.9%; in the test on CAKI-1 renal, 55.9%; with A498 renal it was 37.6%. Moreover, the growth in the test on CCRF-CEM leukemia was 36.5%; with MOLT-4 leukemia, 41.3%.

For the molecule `Clc1ccc(Nc2nnc(-c3ccc4c(c3)OCO4)o2)cc1`, the growth in the test with SN12C renal is 96.6%; in the test with UO-31 renal, 86.9%; with TK-10 renal, 94.6%; in the test on ACHN renal it was 102%; in the test with CAKI-1 renal, 98.4%; with A498 renal it was 97.5%. Also, the growth is 100% in the test on CCRF-CEM leukemia, 82.7% in the test on MOLT-4 leukemia and 83.4% in the test with SR leukemia.

Regarding `COc1ccc(/C=C/C(=O)c2ccc3cc(OC)c(OC)cc3c2)cc1OC`, the growth is 32.2% in the test with SN12C renal; 27.7% with UO-31 renal; 65.1% in the test with TK-10 renal; 55.4% with ACHN renal; 30.2% in the test with CAKI-1 renal; 70.9% in the test with A498 renal. Further, the figures for the growth in the test on CCRF-CEM leukemia and with MOLT-4 leukemia were 32.8% and 30.7%, respectively.

As to `Cn1c(=O)n(C)c2cc(CNCCNc3ccnc4cc(Cl)ccc34)ccc21`, the growth in the test with SN12C renal is 63.3%; in the test with UO-31 renal, 36.9%; in the test on TK-10 renal, 62.3%; in the test with ACHN renal, 4.21% (active); in the test with CAKI-1 renal it was 66.2%; in the test with A498 renal it was 72.3%. Also, the values for the growth in the test with CCRF-CEM leukemia and in the test with MOLT-4 leukemia were 58.5% and 61.1%, respectively.

For `N#Cc1c(N)nc2c(c1N)C(c1ccc(F)cc1)c1ccc(N)cc1O2` (centres undefined), the growth in the test on SN12C renal was 104%; in the test on UO-31 renal, 105%; with TK-10 renal, 116%; in the test on ACHN renal it was 102%; in the test with CAKI-1 renal it was 91.3%; with A498 renal, 58.4%. Moreover, the growth in the test with CCRF-CEM leukemia is 99.9%; in the test on MOLT-4 leukemia, 96.4%.

Regarding `CCCCCCc1cc2cc(-c3csc(/C=C/c4ccccc4)n3)c(=O)oc2cc1O`, the growth in the test with SN12C renal is 34.9%; with UO-31 renal it was 13.5%; with TK-10 renal, 49%; with ACHN renal, 41.6%; with CAKI-1 renal, 32.8%; in the test with A498 renal it was -25.3% (active). The growth with CCRF-CEM leukemia was 2.21% (active); with MOLT-4 leukemia it was 4.75% (active); with SR leukemia it was -7.16% (active).

On to `COc1ccc(-c2nc(-c3ccccc3)c(-c3ccccc3)[nH]2)cc1OC1CCCCC1`, for which the growth was 81.6% in the test with SN12C renal; 59.3% in the test with UO-31 renal; 115% in the test with TK-10 renal; 68.9% in the test with ACHN renal; 71.7% with CAKI-1 renal; 68.2% in the test on A498 renal. Further, the growth in the test on CCRF-CEM leukemia is 91.6%; in the test on MOLT-4 leukemia, 79.4%.

Consider `O=C(NC1CCN(Cc2ccccc2)CC1)c1cc2nc(-c3ccc(Cl)s3)cc(C(F)(F)F)n2n1`, for which the growth in the test on SN12C renal is 91.3%; with UO-31 renal, 96.1%; in the test with TK-10 renal, 84.9%; with ACHN renal, 96.4%; with CAKI-1 renal, 102%; with A498 renal, 98.6%. For the same molecule, the growth with CCRF-CEM leukemia is -21.7% (active); in the test with MOLT-4 leukemia, -34.3% (active); with SR leukemia it was -8.99% (active).
